The list is not random: actives were taken first. Their share in the collection is about 4.7%.
TWEAK-Fn14 inh = blocks TWEAK-Fn14 interaction in a reporter cell assay. TWEAK-stimulated Fn14 reporter cells, luciferase luminescence, 8 h. inhibition, % at 10 µM. 2% of 360,000 active; in the data active = inhibition above about 50%
LMP1 NFkB inh = Epstein-Barr LMP1 NF-kappaB reporter inhibition; LMP1-induced NF-kappaB luciferase reporter cells, luminescence; inhibition, % at 12.5 µM; 0.69% of 350,000 active; in the data active = inhibition above about 41%;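 also: 0% = neutral control wells and 100% = reference inhibitor control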
HSF1 inh = HSF1 inhibition; NIH3T3-HGL HSE-luciferase, MG132-induced, luminescence 8 h; active compounds read low; activity change, negative = inhibition, % at 7.5 µM (by protocol); 0.77% of 300,000 active; AID 2098;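 active = more than half of replicate wells show activity change below -50%, luminescence cut by over half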;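 also: luciferase reports HSF-1 transcriptional activity via heat shock element; 0% = median of DMSO wells and -100% = zero luminescence signal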
HSF1 activator = increases HSF-1 driven luciferase reporter signal. activation, % at 9 µM. NIH3T3-HGL HSF-1 luciferase reporter, MG132, 8 h; 100% = twice DMSO control signal. 1.7% of 300,000 active;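 active = mean replicate activation of at least 50% with a set share of replicates each reaching 50%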;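 also: 0% = median of the neutral control wells and 100% = twice that signal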
HSP90 refold inh = inhibitors of HSP90 luciferase refolding in rabbit reticulocyte lysate; luciferase refolding luminescence, 3 h; inhibition, % at 5.6 µM; 0.91% of 290,000 active; AID 1789;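 active = inhibition above the screen-wide mean plus 3 SD, computed separately per campaign, cut at about 16% in these data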;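 also: 0% = DMSO wells and 100% = 60 µM geldanamycin wells; inhibitors lower the luminescence because luciferase stays unfolded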
TROY NFkB inh = blocks TROY-dependent signaling in reporter cells. Q293 LMP1-TROYcd NF-kB luciferase reporter, 4 h. inhibition, % at 10 µM. 0.98% of 360,000 active. AID 1347056;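 active = compounds whose plate-normalised and pattern-corrected inhibition of the luciferase reporter signal at the single screening dose is 50% or more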
* marks the source's active call; other numbers are inactive results; / = no result given; ! = not confirmed by another sample.

SMILES	TWEAK-Fn14 inh	LMP1 NFkB inh	HSF1 inh	HSF1 activator	HSP90 refold inh	TROY NFkB inh
C=CCN1CC[C@]23c4c5ccc(O)c4OC2[C@H](O)CC[C@@]3(O)[C@H]1C5 (stereo partly drawn)	-16.1	7.9	/	/	/	6.0
O=C(NN=Cc1ccc(N(CCCl)CCCl)cc1Cl)c1cccnc1	-6.7	78.4*	/	/	/	18.9
c1cc2c(cc1-c1ccc3c(c1)OCO3)CNCc1cnnn1-2	-43.5	/	/	/	/	-24.2
NC(Cc1ccc(F)cc1)c1csc(Nc2ccccn2)n1 (stereo not drawn)	-38.7	/	/	/	/	-26.1
CN1[C@@H]2CC[C@H]1CC(OC(=O)C1C=Nc3ccccc31)C2 (stereo partly drawn)	3.1	81.9*	-5.5	-10.3	-1.8	1.2
CC(C)CCn1c(N)c(C(=O)OCC2CCCO2)c2nc3ccccc3nc21 (stereo not drawn)	48.7	-4.5	18.4	43.5	-0.2	60.3*
O=C(C[N+]12CCC(CC1)C(C(O)(c1ccccc1)c1ccccc1)C2)c1ccc(Br)cc1 (stereo not drawn)	8.0	-12.6	-3.9	-1.4	3.5	-15.9
CN1CCN(CC(=O)Nc2ccc(Cl)cc2C(=O)c2ccccc2)CC1	-0.9	-2.0	-3.8	2.6	0.3	-4.0
C[N+]1(CC2COC(c3ccco3)O2)CCCCC1 (stereo not drawn)	-1.5	0.7	-66.4*	-75.5	0.1	-5.3
O=C(NN=Cc1ccc(N(CCCl)CCCl)cc1)c1cc(=O)[nH]c(=O)[nH]1	4.2	38.8	/	/	/	2.7
OCC[N+]12CCC(CC1)C(C(O)(c1ccccc1)c1ccccc1)C2 (stereo not drawn)	-19.6	6.2	-0.9	-12.9	-1.6	54.4*
CC(C)OC(=O)c1c(N)n(CC2CCCO2)c2nc3ccccc3nc12 (stereo not drawn)	10.0	10.0	2.4	5.6	16.2*	2.7
O=[N+]([O-])c1ccc(C2C3C(c4ccccc4)=NC4(CCCC4)N32)cc1 (stereo not drawn)	1.7	1.0	-6.5	2.9	0.5	-1.5
CC[C@H]1CN2CCC1C[C@H]2[C@H](O)c1ccnc2ccc(OC)cc12 (stereo partly drawn)	-10.8	69.0*	/	/	/	-6.0
C[C@@H]1CN([C@@H](C)CO)C(=O)CCCn2cc(nn2)CO[C@H]1CN(C)C(=O)Oc1cccc2ccccc12	-3.1	-3.4	/	/	/	-11.5
CC[C@@]1(O)C(=O)OCc2c1cc1n(c2=O)Cc2cc3c(NC(=O)CN)cccc3nc2-1	-8.8	76.7*	12.4	32.7	-0.9	18.6
COc1ccc(OC(=O)N(C)C[C@@H]2OCc3cnnn3CCCC(=O)N([C@@H](C)CO)C[C@@H]2C)cc1	15.6	-6.5	/	/	/	-7.9
CCN(CC)P(=O)(NC(=O)c1cccn1C)N(CC)CC	6.6	-2.6	-84.5*	-88.7	1.6	3.6
COc1cccc(C(c2nnnn2Cc2ccccc2)N2CCC3(CC2)C(=O)NCN3c2ccccc2)c1OC (stereo not drawn)	21.2	/	/	/	/	13.0
CN1C2CCC1C(C(=O)O)C(OC(=O)c1ccccc1)C2 (stereo not drawn)	1.6	-3.8	/	/	/	-11.1
CC[C@@H](O)C[C@H]1CCC[C@@]2(C[C@@H]3OC(=O)/C=C/[C@@](C)(O)[C@@H](O)[C@H](C)[C@@H](O)[C@H](OC4CCC(N(C)C)C(C)O4)[C@@H](O)[C@](C)(O)CCCCC/C=C/[C@@H]4CC(C)(C)O[C@@]4(O)C[C@H](O2)[C@H]3C)O1 (stereo partly drawn)	60.5*	23.7	/	/	/	48.1
COc1ccccc1N1CCN(Cc2cccc(OC)c2O)CC1	19.8	-1.5	60.5	87.9*	-0.1	-5.9
CCOC(=O)c1c(N)n(Cc2ccco2)c2nc3ccccc3nc12	6.7	-5.0	/	/	-1.9	9.8
CC(C)C[C@@H]1COc2cc(N3CCN(C)CC3)ccc2S(=O)(=O)N1	-6.7	/	/	/	/	-12.8
C[C@H]1CCC/C=C/[C@@H]2C[C@H](O)C[C@H]2[C@H](O)/C=C/C(=O)O1	55.1*!	-119.2	/	/	/	-66.3
SMILES	TWEAK-Fn14 inh	LMP1 NFkB inh	HSF1 inh	HSF1 activator	HSP90 refold inh	TROY NFkB inh
COC(=O)C(O)(c1ccc(NC(=S)NC(=O)c2ccc(Cl)cc2Cl)cc1)C(F)(F)F (stereo not drawn)	33.5	0.7	-2.7	-10.7	-0.4	47.4
COC(=O)C(O)(c1ccc(NC(=S)NC(=O)c2ccc(Cl)cc2Cl)c(C)c1)C(F)(F)F (stereo not drawn)	55.6*	9.7	4.9	-8.3	1.9	63.7*
CN(CC=CCN(C)P(=S)(N1CC1)N1CC1)P(=S)(N1CC1)N1CC1	6.8	13.5	/	/	/	-6.1
CCC1(OC(=O)CN)C(=O)OCc2c1cc1n(c2=O)Cc2cc3ccccc3nc2-1 (stereo not drawn)	81.6*	80.6*	-16.4	-26.9	3.7	68.9*
CC(=O)OC1C(O)C(C)OC(OC2C(OC(=O)C3CCC4C(C3)OC3(CC(OC(=O)/C=C/c5ccccc5)C(C)CO3)C43CO3)OC(C)C(O)C2OC(C)=O)C1O (stereo not drawn)	101.1*	84.7*	/	/	/	84.0*
Oc1ccc2c3c1O[C@H]1[C@@H](O)CC[C@@]4(O)[C@@H](C2)N(CC2CCC2)CC[C@]314	4.5	68.5*!	-2.6	-4.1	/	-3.4
COc1cc(/C=C(/C)[N+](=O)[O-])ccc1OCc1ccccc1Cl	72.5*	-12.9	116.7	127.8*	1.0	56.5*
CS(=O)(=O)c1ccc(C2=C(CNC(=O)c3nccs3)[C@H]3CC[C@@H](C2)N3CCOc2ccccc2)cc1	7.4	2.5	/	/	/	-8.7
COc1ccc(-n2nnnc2C(c2ccccc2OC(F)(F)F)N2CCC3(CC2)C(=O)NCN3c2ccccc2)cc1 (stereo not drawn)	45.8	/	/	/	/	28.9
S=C(NCCc1ccccc1)N1Cc2ccc(Br)cc2-n2nncc2C1	-36.8	/	/	/	/	4.8
Nc1cccc(SC2CC(=O)N(c3ccc(Cl)cc3C(=O)c3ccccc3)C2=O)c1 (stereo not drawn)	54.0*	6.9	/	/	/	41.5
CCOC(=O)C1C(OC(=O)c2ccccc2)CC2CCC1N2C (stereo not drawn)	-6.3	72.6*	/	/	/	-6.8
COC(=O)C1=Nc2ccccc2/C1=C\c1c(O)n(-c2ccc(Br)cc2)c(=O)[nH]c1=O	58.6*	1.6	/	/	-0.4	-2.4
CCCCn1c(N)c(C(=O)OCC2CCCO2)c2nc3ccccc3nc21 (stereo not drawn)	26.5	16.4	12.4	12.9	5.9	-13.0
CCCCn1c(NS(=O)(=O)c2ccc(C)cc2)c(C(=O)OCC)c2nc3ccccc3nc21	57.9*	-3.7	5.5	7.8	1.1	62.9*
CCCCn1c(NC(=O)c2ccco2)c(C(=O)OCC)c2nc3ccccc3nc21	48.3	-11.3	58.4	70.9*	7.8	52.5*
COC(COC(N)=O)C1=C(N2CC2)C(=O)C(C)=C(N2CC2)C1=O (stereo not drawn)	-5.9	-6.0	/	/	/	2.5
